PubChem BioAssay (NCI)
About 79,000 compounds went through this panel and 15% of them were active in at least one assay; those are over-represented in the sample as a whole. Unmarked numbers belong to inactive results. The source made the active and inactive calls. Rule as the data show it: active = growth inhibition above about 70%; inactive = the rest.

Experiments:
[1] = NCI Yeast Anticancer Drug Screen. Data for the wt1 strain (AID 149);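 also: 0% = growth of vehicle-treated wt1 cultures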; settings: S. cerevisiae wt1 strain (SPY 50644) growth inhibition, hits give high values
In short: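 Vehicle-normalised growth inhibition; strain wt1; compound exposure.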

[2] = NCI Yeast Anticancer Drug Screen. Data for the rad50EPP+ strain (AID 151);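 also: 0% = growth of vehicle-treated control cultures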; settings: S. cerevisiae rad50 mutant strain, hits give high values
In short: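 Strain rad50EPP+; compound exposure; % growth inhibition vs vehicle.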

[3] = NCI Yeast Anticancer Drug Screen. Data for the mgt1 strain (AID 153); settings: S. cerevisiae mgt1 mutant growth inhibition, hits give high values
In short: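 Read-out: yeast growth inhibition vs vehicle control. Strain mgt1, drawn from a panel altered in DNA damage repair or cell cycle control.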

[4] = NCI Yeast Anticancer Drug Screen. Data for the rad50 strain (AID 155);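 also: 0% = growth of vehicle-only cultures of the same strain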; settings: S. cerevisiae rad50 strain growth inhibition, hits give high values
In short: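 A DNA repair-deficient yeast mutant serves as the test organism; compound-induced growth inhibition is calculated against vehicle-treated cells.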

[5] = NCI Yeast Anticancer Drug Screen. Data for the mec2-1 strain (AID 157); settings: S. cerevisiae mec2-1 strain, hits give high values
In short: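 Cells of the genetically defined mec2-1 yeast strain are incubated with test compound. Inhibition of growth is calculated against vehicle-treated controls.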

[6] = NCI Yeast Anticancer Drug Screen. Data for the rad14 strain (AID 159);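 also: 0% = growth of vehicle-treated control cultures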; settings: S. cerevisiae rad14 strain growth inhibition, hits give high values
In short: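 Vehicle-treated cultures served as the baseline for growth inhibition of a DNA repair-mutant yeast strain exposed to each compound.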

[7] = NCI Yeast Anticancer Drug Screen. Data for the sgs1 mgt1 strain (AID 161);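 also: 0% = growth of cultures given vehicle only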; settings: S. cerevisiae sgs1 mgt1 strain, hits give high values
In short: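 Mutant yeast exposed to compound; growth scored against vehicle-only wells.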

[8] = NCI Yeast Anticancer Drug Screen. Data for the CLN2oe strain (AID 163);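 also: 0% = growth of vehicle-only control cultures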; settings: S. cerevisiae CLN2oe strain, hits give high values
In short: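 Strain altered in cell-cycle control, incubated with compound; growth compared to solvent-treated controls.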

[9] = NCI Yeast Anticancer Drug Screen. Data for the cln2 rad14 strain (AID 165);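 also: 0% = growth equal to vehicle treated cultures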; settings: S. cerevisiae cln2 rad14 strain, hits give high values
In short: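 The screen exposed genetically defined yeast (cln2 rad14) to test compounds and scored growth inhibition relative to vehicle-treated controls.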

[10] = NCI Yeast Anticancer Drug Screen. Data for the bub3 strain (AID 167); settings: S. cerevisiae bub3 mutant strain, hits give high values
In short: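 Inhibition values come from growth of compound-treated mutant yeast normalised to vehicle-treated controls.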

[11] = NCI Yeast Anticancer Drug Screen. Data for the wt2 strain (AID 169);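 also: 0% = growth of vehicle-treated yeast cultures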; settings: S. cerevisiae wt2 strain growth inhibition, hits give high values
In short: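 Steps: yeast strain treated with compound; growth recorded; inhibition calculated relative to cultures given vehicle alone.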

[12] = NCI Yeast Anticancer Drug Screen. Data for the mlh1 strain (AID 171);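 also: 0% = growth of vehicle-treated control cultures of the same strain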; settings: S. cerevisiae mlh1 strain growth inhibition, hits give high values
In short: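 Yeast screen: mutant strain plus compound, growth scored against vehicle control wells.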

[13] = NCI Yeast Anticancer Drug Screen. Data for the mlh1 rad18 strain (AID 175); settings: S. cerevisiae mlh1 rad18 strain growth inhibition, hits give high values
In short: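 Compound-treated yeast growth, normalised to vehicle controls. Strain bears defined DNA repair mutations.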

[14] = NCI Yeast Anticancer Drug Screen. Data for the rad18 strain (AID 177); settings: S. cerevisiae rad18 mutant growth inhibition, hits give high values
In short: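 Inhibition values reflect reduced yeast growth compared with vehicle-treated controls, using a strain engineered with a DNA damage repair defect.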

[15] = NCI Yeast Anticancer Drug Screen. Data for the sgs1 strain (AID 173);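 also: 0% = growth of vehicle-only control cultures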; settings: S. cerevisiae sgs1 mutant, hits give high values
In short: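 Inhibition of yeast growth served as the measure. The mutant strain was treated with each compound, and growth was normalised to cultures receiving vehicle alone.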

[16] = at 5.0 µM (retest, dose inferred, filed as 0.5)
[17] = at 50.0 µM (retest, dose inferred, filed as 5.0)

Compound: CCNC(=O)OCC1C2=C(C(=O)C(C)=C(N)C2=O)N2CC3C(N3C)C12OC (stereo unspecified)
- growth inhibition ([1]; at 1.2 µM): -19%
- growth inhibition ([1]; at 3.7 µM): -16%
- growth inhibition ([1]; at 11.0 µM): -4%
- growth inhibition ([1]; at 33.0 µM): 23%
- growth inhibition ([1]; at 100.0 µM): 67%
- growth inhibition ([2]; at 1.2 µM): 6%
- growth inhibition ([2]; at 3.7 µM): -12%
- growth inhibition ([2]; at 11.0 µM): -6%
- growth inhibition ([2]; at 33.0 µM): 13%
- growth inhibition ([2]; at 100.0 µM): 41%
- growth inhibition ([3]; at 1.2 µM): 2%
- growth inhibition ([3]; at 3.7 µM): 2%
- growth inhibition ([3]; at 11.0 µM): 21%
- growth inhibition ([3]; at 33.0 µM): 37%
- growth inhibition ([3]; at 100.0 µM): 74% (active)
- growth inhibition ([4]; at 1.2 µM): 14%
- growth inhibition ([4]; at 3.7 µM): 15%
- growth inhibition [4, 16]: 34%
- growth inhibition ([4]; at 11.0 µM): 19%
- growth inhibition ([4]; at 33.0 µM): 57%
- growth inhibition [4, 17]: 70% (active)
- growth inhibition ([4]; at 50.0 µM): 58%
- growth inhibition ([4]; at 100.0 µM): 78% (active)
- growth inhibition ([5]; at 1.2 µM): 9%
- growth inhibition ([5]; at 3.7 µM): 13%
- growth inhibition [5, 16]: 23%
- growth inhibition ([5]; at 11.0 µM): 18%
- growth inhibition ([5]; at 33.0 µM): 58%
- growth inhibition [5, 17]: 71% (active)
- growth inhibition ([5]; at 50.0 µM): 63.6%
- growth inhibition ([5]; at 100.0 µM): 87% (active)
- growth inhibition ([6]; at 1.2 µM): -9%
- growth inhibition ([6]; at 3.7 µM): -5%
- growth inhibition ([6]; at 11.0 µM): 8%
- growth inhibition ([6]; at 33.0 µM): 45%
- growth inhibition ([6]; at 100.0 µM): 78% (active)
- growth inhibition [7, 16]: 23%
- growth inhibition [7, 17]: 68%
- growth inhibition ([7]; at 50.0 µM): 47.6%
- growth inhibition ([8]; at 1.2 µM): 4%
- growth inhibition ([8]; at 3.7 µM): 4%
- growth inhibition ([8]; at 11.0 µM): 19%
- growth inhibition ([8]; at 33.0 µM): 41%
- growth inhibition ([8]; at 100.0 µM): 80% (active)
- growth inhibition [9, 16]: 14%
- growth inhibition [9, 17]: 50%
- growth inhibition ([9]; at 50.0 µM): 44.7%
- growth inhibition ([10]; at 1.2 µM): 13%
- growth inhibition ([10]; at 3.7 µM): 9%
- growth inhibition [10, 16]: 21%
- growth inhibition ([10]; at 11.0 µM): 10%
- growth inhibition ([10]; at 33.0 µM): 36%
- growth inhibition [10, 17]: 50%
- growth inhibition ([10]; at 50.0 µM): 21.8%
- growth inhibition ([10]; at 100.0 µM): 71% (active)
- growth inhibition ([11]; at 1.2 µM): -37%
- growth inhibition ([11]; at 3.7 µM): -32%
- growth inhibition ([11]; at 11.0 µM): -28%
- growth inhibition ([11]; at 33.0 µM): 6%
- growth inhibition ([11]; at 100.0 µM): 34%
- growth inhibition ([12]; at 1.2 µM): 15%
- growth inhibition ([12]; at 3.7 µM): 18%
- growth inhibition ([12]; at 11.0 µM): 32%
- growth inhibition ([12]; at 33.0 µM): 56%
- growth inhibition ([12]; at 100.0 µM): 84% (active)
- growth inhibition [13, 16]: 73% (active)
- growth inhibition [13, 17]: 92% (active)
- growth inhibition ([13]; at 50.0 µM): 70.8% (active)
- growth inhibition ([14]; at 1.2 µM): 13%
- growth inhibition ([14]; at 3.7 µM): 40%
- growth inhibition ([14]; at 11.0 µM): 72% (active)
- growth inhibition ([14]; at 33.0 µM): 89% (active)
- growth inhibition ([14]; at 100.0 µM): 91% (active)

Compound: CCCN(CCC)c1c([N+](=O)[O-])cc(S(N)(=O)=O)cc1[N+](=O)[O-]
- growth inhibition ([1]; at 1.2 µM): 10%
- growth inhibition ([1]; at 3.7 µM): 6%
- growth inhibition ([1]; at 11.0 µM): 18%
- growth inhibition ([1]; at 33.0 µM): 19%
- growth inhibition ([1]; at 100.0 µM): 7%
- growth inhibition ([2]; at 1.2 µM): -23%
- growth inhibition ([2]; at 3.7 µM): -33%
- growth inhibition ([2]; at 11.0 µM): -31%
- growth inhibition ([2]; at 33.0 µM): -23%
- growth inhibition ([2]; at 100.0 µM): -22%
- growth inhibition ([3]; at 1.2 µM): -1%
- growth inhibition ([3]; at 3.7 µM): 0%
- growth inhibition ([3]; at 11.0 µM): -11%
- growth inhibition ([3]; at 33.0 µM): 25%
- growth inhibition ([3]; at 100.0 µM): -2%
- growth inhibition ([4]; at 1.2 µM): 14%
- growth inhibition ([4]; at 3.7 µM): 12%
- growth inhibition [4, 16]: -5%
- growth inhibition ([4]; at 11.0 µM): 33%
- growth inhibition ([4]; at 33.0 µM): 44%
- growth inhibition [4, 17]: 26%
- growth inhibition ([4]; at 50.0 µM): 63.4%
- growth inhibition ([4]; at 100.0 µM): 15%
- growth inhibition ([5]; at 1.2 µM): -7%
- growth inhibition ([5]; at 3.7 µM): 0%
- growth inhibition [5, 16]: -13%
- growth inhibition ([5]; at 11.0 µM): -25%
- growth inhibition ([5]; at 33.0 µM): 32%
- growth inhibition [5, 17]: 15%
- growth inhibition ([5]; at 50.0 µM): 51.8%
- growth inhibition ([5]; at 100.0 µM): -2%
- growth inhibition ([6]; at 1.2 µM): -11%
- growth inhibition ([6]; at 3.7 µM): -18%
- growth inhibition ([6]; at 11.0 µM): -24%
- growth inhibition ([6]; at 33.0 µM): 29%
- growth inhibition ([6]; at 100.0 µM): -2%
- growth inhibition [7, 16]: -11%
- growth inhibition [7, 17]: 35%
- growth inhibition ([7]; at 50.0 µM): 47.7%
- growth inhibition ([8]; at 1.2 µM): -11%
- growth inhibition ([8]; at 3.7 µM): -3%
- growth inhibition ([8]; at 11.0 µM): -4%
- growth inhibition ([8]; at 33.0 µM): 30%
- growth inhibition ([8]; at 100.0 µM): 2%
- growth inhibition [9, 16]: 2%
- growth inhibition [9, 17]: 73% (active)
- growth inhibition ([9]; at 50.0 µM): 85.3% (active)
- growth inhibition ([10]; at 1.2 µM): -13%
- growth inhibition ([10]; at 3.7 µM): -22%
- growth inhibition [10, 16]: 4%
- growth inhibition ([10]; at 11.0 µM): -17%
- growth inhibition ([10]; at 33.0 µM): 32%
- growth inhibition [10, 17]: 80% (active)
- growth inhibition ([10]; at 50.0 µM): 89.5% (active)
- growth inhibition ([10]; at 100.0 µM): -9%
- growth inhibition ([11]; at 1.2 µM): -6%
- growth inhibition ([11]; at 3.7 µM): -2%
- growth inhibition ([11]; at 11.0 µM): -7%
- growth inhibition ([11]; at 33.0 µM): 3%
- growth inhibition ([11]; at 100.0 µM): -2%
- growth inhibition ([12]; at 1.2 µM): -27%
- growth inhibition ([12]; at 3.7 µM): -28%
- growth inhibition ([12]; at 11.0 µM): -16%
- growth inhibition ([12]; at 33.0 µM): 31%
- growth inhibition ([12]; at 100.0 µM): -6%
- growth inhibition ([15]; at 1.2 µM): 3%
- growth inhibition ([15]; at 3.7 µM): 10%
- growth inhibition ([15]; at 11.0 µM): 16%
- growth inhibition ([15]; at 33.0 µM): 30%
- growth inhibition ([15]; at 100.0 µM): 6%
- growth inhibition [13, 16]: 9%
- growth inhibition [13, 17]: 70% (active)
- growth inhibition ([13]; at 50.0 µM): 72.9% (active)
- growth inhibition ([14]; at 1.2 µM): -8%
- growth inhibition ([14]; at 3.7 µM): -1%
- growth inhibition ([14]; at 11.0 µM): 6%
- growth inhibition ([14]; at 33.0 µM): 50%
- growth inhibition ([14]; at 100.0 µM): 0%
